# Screening data: PubChem, National Center for Advancing Translational Sciences (NCATS)
# Pf growth 96h – Primary qHTS for delayed death inhibitors of the malarial parasite plastid, 96 hour incubation | Potency, µM (top dose mostly 28.7 µM), for the others: at the top dose activity change, negative = inhibition, actives largely listed as inhibitors | 320,000 compounds, 6.9% hits | P. falciparum luciferase reporter growth, 96 h; note: potency is the fitted concentration of half-maximal effect; % is set by controls: 0 for no effect and ±100 for the full control effect
#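 Two-generation exposure (96 h) targets delayed-death phenotype. Reporter parasites carrying integrated firefly luciferase, in red cells at 2% hematocrit and 0.05% parasitemia final, kept at 37 C, 5% CO2; luminescence loss indicates inhibition.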
# SARS PLP yeast – qHTS of Yeast-based Assay for SARS-CoV PLP. S. cerevisiae expressing SARS-CoV PLpro, growth rescue. AID 485353, 2010. 330,000 compounds, 0.19% hits. Potency, µM (series often up to 32.9 µM), inactives show at the highest dose activity, positive = growth rescue, usual class: activators; calls by dose curve; note: potency is the fitted concentration of half-maximal effect; 0% is about no effect; nearly all actives have a fitted effect of over 55% in size
# Pf growth 48h – Primary qHTS for delayed death inhibitors of the malarial parasite plastid, 48 hour incubation | Potency, µM (top dose mostly 28.7 µM), inactives show at the top dose activity change, negative = inhibition, usual class: inhibitors | P. falciparum luciferase growth in erythrocytes, 48 h | 310,000 compounds, 5.9% hits; note: potency is the fitted concentration of half-maximal effect; % is set by controls: 0 for no effect and ±100 for the full control effect
#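 Read-out is firefly luciferase luminescence from an integrated reporter in P. falciparum, so falling signal marks reduced parasite growth. Infected erythrocytes were at 2% hematocrit and 0.1% parasitemia (final) in Albumax-supplemented RPMI 1640.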
# CHX counter – Cycloheximide Counterscreen for Small Molecule Inhibitors of Shiga Toxin. cell reporter, cycloheximide protein synthesis inhibition counterscreen. max response, %. 300,000 compounds, 12% hits. AID 2314, 2010; in the data active = max response mostly above about 13%, no sharp cut-off; inactive = mostly below about 14%; note: read at 38.3 µM for the half of the compounds with a filed dose; 0% is about no effect
# Shiga inhibitor – A qHTS for Small Molecule Inhibitors of Shiga Toxin; Vero cells, Shiga toxin protein synthesis inhibition reporter; AID 2315, 2010; inhibition, % at 38.7 µM; 290,000 compounds, 9.2% hits; in the data active = inhibition mostly above about 28%, no sharp cut-off; inactive = mostly below about 43%; note: 0% is about no effect
# NS1 inh – qHTS Assay for Inhibitors of Influenza NS1 Protein Function. Potency, µM (series often up to 46.1 µM), inactives show top-dose activity, positive = more growth. 270,000 compounds, 0.4% hits. AID 2326, 2010; calls by dose curve; note: potency is the fitted concentration of half-maximal effect; actives are rising curves; nearly all actives have a fitted effect of over 50% in size
#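 Compounds were scored for reversing the slow growth caused by influenza A NS1 in S. cerevisiae, measured by optical density at 600 nm. Assay medium contained 2% galactose at pH 6.0; NS1-free yeast of the same strain were the positive control.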
# * = called active by the depositor; ? = inconclusive; . = no result shown; + = active, no number. Hits are enriched below; roughly 21% of the tested compounds scored in any of these assays. Unless noted, calls come from the whole dose curve; as a rule, active = well fitted inhibition curve with a large enough effect; inconclusive = small, poorly fitted or top-dose-only effect, or another doubt; inactive = no such curve, though single readings can be large or run the other way.
SMILES,Pf growth 96h,SARS PLP yeast,Pf growth 48h,CHX counter,Shiga inhibitor,NS1 inh
CCCSc1nnc(NC(=O)Nc2ccc(C)cc2)s1,?,0%,26%,2,17,2%
CCN1/C(=C/c2ccc3cc(C)cc(C)c3[n+]2CC)Sc2cc(C)ccc21,2%,-25%,12µM*,3,-16,.
Cc1ccc(CN(C(=O)c2cc(=O)c3cc(Cl)c(C)cc3o2)C2CCS(=O)(=O)C2)cc1 (stereo not given),4.7µM*,4%,?,-3,-16,9%
Clc1ccc(OCCSCc2nc3ccccc3[nH]2)cc1,?,-34%,?,7,5,-36%
Cc1cc(C)n(-c2ccc(NC(=O)C3CCCCN3C(=O)c3ccoc3)cc2)n1 (stereo not given),9.3µM*,0%,-5%,12,-2,16%
COc1ccc(-c2c(C)c3ccc(O)cc3oc2=O)cc1,55%,-3%,48%,53*,50*,-15%
CSc1ncccc1C(=O)Nc1cc(C)ccn1,35%,-7%,27%,11*,18,-7%
COc1ccccc1-c1cc(C(F)(F)F)nc(NCc2cccs2)n1,5.9µM*,-50%,?,-6,-9,-19%
CC(=O)N(C)c1ccc(NC(=S)Nc2cccc3ccccc23)cc1,?,9%,1%,44*,83*,15%
CC(=O)c1c(C)[nH]c(C(=O)OCC(=O)Nc2sc3c(c2C#N)CCC(C)C3)c1C (stereo not given),81%,-1%,-3%,-1,-4,-39%
Cc1ccc(OCCCCN2CCc3ccccc3C2)cc1,?,1%,-14%,-3,1,-11%
COc1ccc(NC(=O)c2c(N)no[n+]2[O-])cc1,?,1%,48%,16*,48,.
CCOc1ccc(C(=O)NCCC2=CCCCC2)cc1OCC,28%,-1%,-16%,11,59,-5%
Cn1cnc2cc(NCc3ccc(Cl)cc3)ccc21,?,-2%,77%,45*,60*,4%
CC/C(=N\NC(=O)c1nnn(-c2nonc2N)c1-c1cccc(OC)c1)c1ccc(C)cc1,?,6%,-11%,-2,14,5%
CN(C)c1ccc(N=Nc2nc3ccccc3n2C)cc1,?,-14%,4%,-9,-13,-34%
Nc1nc(-c2ccc([N+](=O)[O-])cc2)cs1,42%,-7%,41%,10,29,14%
Cc1oc2cc3oc(=O)c(CCC(=O)NC4CC4)c(C)c3cc2c1C,?,-2%,?,-4,1,9%
O=C(O)CCCC(=O)Nc1nc(-c2ccccc2)cs1,2%,-2%,13%,-3,-10,-3%
COc1ccc(C(=O)Nn2c(SCC(=O)N3CCC(C)CC3)nc3ccccc3c2=O)cc1,2%,-7%,58%,10,25,9%
N#CC1=C2SCN(Cc3ccco3)CN2C(=O)CC1c1cccc2ccccc12 (stereo not given),-6%,9%,12µM*,-1,13,-48%
Cc1cc(C)c(NC(=S)N(CCN(C)C)Cc2cccs2)c(C)c1,3.3µM*,0%,-27%,5,-9,.
CCc1nc(SCc2ccc(C(=O)OC)o2)c2c(=O)n(C)c(=O)n(C)c2n1,2.6µM*,-13%,8.3µM*,-3,-11,-21%
OC[C@@H]1O[C@@H](Oc2ccc(O)cc2)[C@H](O)[C@@H](O)[C@@H]1O,.,.,.,-2,8,.
COC(=O)C(CC(=O)c1ccc(Cl)cc1)c1ccc(C)cc1 (stereo not given),-24%,-40%,?,20,+,-10%
SMILES,Pf growth 96h,SARS PLP yeast,Pf growth 48h,CHX counter,Shiga inhibitor,NS1 inh
COc1ccccc1CNC(=O)CN(CCc1ccccc1)S(C)(=O)=O,?,-4%,-2%,7,-13,.
COc1ccc2cc(CCNS(=O)(=O)c3c(C)cc(C)cc3C)c(=O)[nH]c2c1,47%,4%,-21%,-3,-4,1%
COc1ccc(C(=O)Nc2ccccc2C(=O)Nc2cccc(C)n2)cc1,59%,-3%,27%,9.8*,28*,7%
Cc1nnc(SCC(=O)Nc2ccc3c4c(cccc24)CC3)n1C,-14%,7%,5%,-3,-5,1%
Cc1cc(Nc2ccccc2)nn1C(=O)c1ccc(Cl)cc1,.,-56%,31%,49*,156*,-12%
O=C(NCCc1ccccc1)c1cc(S(=O)(=O)N2CCOCC2)ccc1F,.,0%,14%,19*,45,15%
CCN(CC)CC[n+]1ccc2c(C)c3[nH]c4ccc(O)cc4c3c(C)c2c1,.,.,.,.,.,-37%
CCC(C(=O)OCC(=O)N(CC)c1c(N)n(Cc2ccccc2)c(=O)[nH]c1=O)c1ccccc1 (stereo not given),?,2%,-27%,.,.,.
O=C(NC1CC1)c1ccc2c(Cl)c3c(nc2c1)CCCC3,-42%,-6%,23%,23*,68*,.
Cc1cn(C2CC3OCC(NC(=O)C4CCCN4C(=O)OC(C)(C)C)C3O2)c(=O)[nH]c1=O (stereo not given),.,.,.,-1,-10,.
Nc1ccc2nn(-c3cc([N+](=O)[O-])ccc3O)nc2c1,-19%,0%,9%,7,-3,8%
c1ccc(-c2onc3c2CCCC3)cc1,.,-8%,13%,16*,71*,-22%
CNC(=S)N(CCc1c(C)[nH]c2ccc(C)cc12)Cc1cc(OC)c(OC)c(OC)c1,10µM*,-1%,0%,-3,-9,8%
CCC(=O)N(CCC(c1ccco1)C(C)C)Cc1ccccc1 (stereo not given),?,-1%,?,-1,-4,3%
O=C(Nc1cccnc1)c1ccc(-c2ccc(Cl)cc2)o1,-12%,-10%,20%,66*,73*,.
COc1ccc(C(=O)Nn2c(SCc3cccc([N+](=O)[O-])c3)nc3ccccc3c2=O)cc1,?,-7%,217%,61*,114*,?
C=CCN1CCN(C(c2cccc(OC)c2OC)c2nnnn2CCC(C)C)CC1 (stereo not given),10%,-1%,7.4µM*,1,5,.
O=C(O)c1cn(-c2ccc(F)cc2)c2cc(N3CCNCC3)c(F)cc2c1=O,3.4µM*,.,?,.,.,.
Cc1ccc(OCCNC(=O)c2ccccc2N)cc1,6%,4%,22%,13*,27*,-4%
O=C(CCSc1ccc(F)cc1)NNC(=O)c1ccc([N+](=O)[O-])cc1,-11%,4%,-26%,.,.,.
CCc1ccc(C(=O)COC(=O)C(CCSC)NC(=O)C23CC4CC(CC(C4)C2)C3)cc1 (stereo not given),?,-4%,-6%,-3,-7,-5%
COc1cccc2sc(Nc3nc(-c4ccccn4)cs3)nc12,?,-43%,0.47µM*,75*,105*,-110%
CC/C(=N\NC(=O)c1cccnc1)c1ccc2c(c1)OCCO2,0.93µM*,1%,-11%,7,14,.
Cc1c(C(=O)N2CCC(C)CC2)sc2ncn(CC(=O)N3CCC(C)CC3)c(=O)c12,-3%,-4%,-12%,8,17,1%
Cc1ccc2nc(-c3ccccc3)cc(C(=O)N3CCc4ccccc4C3)c2c1,12µM*,-10%,9.3µM*,17,-5,0%
